# Assay outcomes (PubChem)
# ERG Ets-DNA blk = qHTS for Small Molecule Inhibitors of the ERG Ets/DNA interaction; Transcriptional regulator ERG (Homo sapiens), P11308; fluorescence polarization, His-ERG Ets domain / labelled DNA; Potency, µM (top dose mostly 76.9 µM), for inactives: at the top dose FP activity, negative = inhibition, most hits filed as inhibitors; actives 0.028% (n = 370,000); active = well fitted inhibition curve with a large enough effect in the polarisation, with a control signal flat; inconclusive = small, poorly fitted or top-dose-only effect, or effect the other way, or a change in a side signal; inactive = no such curve, though single readings can be large or run the other way; the % refers to the polarisation;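 note: polarization taken with two DNA probes labelled with fluorescein and Texas red; % of control where 0% means no effect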
# Target sequence (P11308 whole entry, looked up, the tested form may be a part): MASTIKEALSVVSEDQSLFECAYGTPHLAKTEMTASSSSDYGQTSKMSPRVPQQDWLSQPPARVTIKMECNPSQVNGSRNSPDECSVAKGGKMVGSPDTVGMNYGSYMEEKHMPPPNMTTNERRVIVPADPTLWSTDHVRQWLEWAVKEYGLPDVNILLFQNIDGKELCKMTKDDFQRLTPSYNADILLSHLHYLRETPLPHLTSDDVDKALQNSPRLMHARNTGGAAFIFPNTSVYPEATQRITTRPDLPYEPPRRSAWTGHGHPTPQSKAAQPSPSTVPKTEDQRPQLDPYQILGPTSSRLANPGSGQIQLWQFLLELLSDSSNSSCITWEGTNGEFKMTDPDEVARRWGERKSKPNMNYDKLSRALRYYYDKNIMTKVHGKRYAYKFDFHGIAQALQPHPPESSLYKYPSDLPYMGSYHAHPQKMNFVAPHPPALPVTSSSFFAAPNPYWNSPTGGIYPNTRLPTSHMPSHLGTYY
#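 His-tagged ERG Ets domain (1 uM in the protein solution; 300mM KCl, 50mM Tris-HCl, 1mM EDTA, 1mM DTT, pH 7.5) received compound, then a probe mix of 5 nM fluorescein-DNA and 100nM Texas-615-DNA. Fluorescence polarization was read for both dyes.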
# aSyn rescue = qHTS of alpha-syn Inhibitors | Potency, µM (titrated, usually from 46.1 µM), for the others: at the highest dose growth rescue (activation), hits mostly activators | Yeast expressing alpha-synuclein, growth rescue, BacTiter-Glo, 24 h | AID 652106, 2013 | actives 0.14% (n = 370,000); note: % of control where 0% means no effect; nearly all actives have a fitted effect of over 65% in size
#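 Readout is rescue of growth in alpha-synuclein-expressing yeast, so inhibitors of toxicity appear as activators. Growth after 24 hr at 30 deg C in galactose medium is quantified by luminescence.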
# Mito fusion yeast = qHTS Assay for Small Molecule Inhibitors of Mitochondrial Division or Activators of Mitochondrial Fusion; actives 0.23% (n = 320,000); S. cerevisiae fusion-defective mutant growth rescue, CellTiterGlo 48 h; Potency, µM (doses to about 46.1 µM), inactives show top-dose growth rescue (activation), hits mostly activators; note: % of control where 0% means no effect; nearly all actives have a fitted effect of over 45% in size
#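 S. cerevisiae fusion-defective temperature-sensitive mutants (e.g. fzo1-1, mgm1-5) grown 48 h at 37C in YPEG (ethanol/glycerol non-fermentable) medium with 23 nl compound per well; growth rescue read as CellTiterGlo luminescence.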
# FUS suppressor = qHTS for Suppressors of FUS Proteinopathy: Primary screen using FUS-linked yeast assay. S. cerevisiae FUS-expressing, growth rescue, OD600, 24 h. Potency, µM (series often up to 76.6 µM), most hits filed as activators. actives 0.24% (n = 390,000). AID 1347120, 2019;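 note: plate controls were DMSO vehicle for no effect and reference control for full effect; nearly all actives have a fitted effect of over 55% in size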
#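 Quantitative HTS measuring growth restoration of FUS-toxic yeast. Galactose-induced cells (OD 0.005) were exposed 24hr at 30C to compounds at several concentrations, then absorbance at 600 nm was recorded.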
# Abeta yeast res = qHTS for compounds that reverse cellular toxicity of Amyloid beta (A-beta) peptide in yeast: Primary Screen | yeast expressing A-beta42, growth rescue, OD600, 48 h; response scale: 0% DMSO, 100% iron-clioquinol control | Potency, µM (top dose mostly 46.1 µM), most hits filed as activators | actives 0.063% (n = 410,000) | AID 1347071, 2019; note: nearly all actives have a fitted effect of over 55% in size
#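 Yeast growth medium received pinned compounds, then yeast cells expressing toxic A-beta were added; plates incubated at 30 C for 48 hr. Growth read as absorbance at 600 nm, normalized to DMSO and equimolar FeCl3 plus clioquinol controls.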
# TDP43 rescue = qHTS of TDP-43 Inhibitors; Potency, µM (titrated, usually from 46.1 µM), for inactives: top-dose growth rescue (activation), actives largely listed as activators; TDP-43 expressing yeast growth rescue, BacTiter-Glo, 24 h; actives 1.8% (n = 410,000); note: % of control where 0% means no effect; nearly all actives have a fitted effect of over 50% in size
#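 Luminescence from BacTiter-Glo reports growth of TDP-43-expressing yeast after 24 hr at 30 deg C with compound. Cells were raffinose-pregrown to mid-log, then seeded in galactose medium at OD600=0.02.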
# * = called active by the depositor; i = inactive; ? = inconclusive; . = no result shown; [ ] = remark or other dose. A selection: hits, their analogues and other compounds. The true share with any hit is near 2.2%. Unless noted, calls come from the whole dose curve; as a rule, active = well fitted curve in the direction sought with a large enough effect; inconclusive = small, poorly fitted or top-dose-only effect, or another doubt; inactive = no such curve, though single readings can be large; an effect the other way counts as inactive or inconclusive. Potency is the fitted concentration of half-maximal effect.
SMILES,ERG Ets-DNA blk,aSyn rescue,Mito fusion yeast,FUS suppressor,Abeta yeast res,TDP43 rescue
O=C(Nc1cccc2ccccc12)/C(Cl)=C/c1ccccc1,13%,-9%,?,i,i,16µM*
Cc1cc(C)cc(N(CC(=O)NC2CCC(C)CC2)S(=O)(=O)c2ccc(Br)s2)c1 (configuration not stated),.,.,.,i,.,.
COc1ccc(NC(=O)c2cc(-c3cc(F)ccc3OC(C)C)n[nH]2)c(C)c1,.,6%,.,?,i,?
O=C(Nc1nc(-c2ccco2)cs1)c1ccccc1,1%,-51%,9%,i,i,13µM*
COC(=O)C1CN(C(=O)OC(C)(C)C)C2=C1C(=O)CC(C)(C(=O)OC(C)(C)C)C2 (configuration not stated),.,.,.,i,.,.
COc1ccc(-c2noc(-c3ccc(NCCc4ccccc4)c([N+](=O)[O-])c3)n2)cc1OC,2%,.,.,i,i,12%
CCOc1ccc(OCC)c(NS(=O)(=O)c2c(C(=O)N3CCCCCC3)c(C)n(C)c2C)c1,1%,.,.,?,i,17%
O=[N+]([O-])c1ccc2c(c1)C=C/C2=C\c1ccccc1,.,3%,.,.,.,.
O=[N+]([O-])c1cccc(-c2c(-c3ccccc3)ncc3cc(F)ccc23)c1,7%,-14%,?,i,i,28µM*
CCOc1nc(Nc2ccc(Cl)cc2)nc(OCC)n1,-9%,-2%,-10%,i,i,11µM*
O=C(/C=C/c1ccccc1[N+](=O)[O-])Oc1ccccc1,.,.,-5%,.,.,.
CC1=C[C@]2(CN(CC3CC3)C3=N[C@H](c4ccccc4)CC(=O)N32)n2c(=O)n(-c3ccccc3)c(=O)n2C1,.,.,.,i,.,.
NC(=S)N/N=C/C=C/c1ccccc1,7%,5%,-8%,i,i,10µM*
CC(=O)c1ccc(NC(=O)c2ccc3nc(C)sc3c2)cc1,-3%,-8%,-1%,i,i,14%
CCOC(=O)C1CCN(c2ncnc3c2[nH]c2cccc(OC)c23)CC1,-9%,1%,1%,22µM*,i,-14%
Cc1cccc(-n2c(=O)c3c(c4cc(C)ccc4n3C)n(CC(=O)Nc3ccccc3C(F)(F)F)c2=O)c1,0%,.,.,i,i,11%
CC(=O)C(C(c1ccccc1)c1c[nH]c2ccccc12)[N+](=O)[O-] (configuration not stated),-13%,?,11%,i,?,13µM*
Fc1ccc(-c2noc3ncnc(N4CCN(c5ccccc5)CC4)c23)cc1,1%,-8%,.,i,i,25µM*
NC(=O)C1(N2CCCCC2)CCN(C(=O)Nc2ccc(F)cc2F)CC1,4%,.,.,i,i,7%
O=C(C1CCC1)N1CCc2cc(S(=O)(=O)C3CCN(Cc4ccc(F)cc4)CC3)ccc21,.,.,.,i,.,.
COC(=O)C(C)NC(=S)N1CCN(c2c(F)cc3c(=O)c(C(=O)O)cn(C4CC4)c3c2OC)CC1C (configuration not stated),2%,7%,-2%,32µM*,i,?
COCCNC(=O)Cc1c(C)c2c(cc(C)c3c(C)coc32)oc1=O,4%,0%,-4%,i,i,12%
COc1cccc(C(NC(C)=O)c2nc(-c3ccc(C)c(C)c3)cs2)c1 (configuration not stated),.,18µM*,.,i,i,0%
O=S(=O)(c1ccc2c(Cl)cccc2c1)N1CCN(c2nc(-c3cccs3)nc3ccccc23)CC1,.,-3%,.,.,.,.
Cn1c(COc2ccc(Cl)cc2)nnc1SCc1ncc(-c2ccccc2)o1,11%,?,3%,?,i,22µM*
SMILES,ERG Ets-DNA blk,aSyn rescue,Mito fusion yeast,FUS suppressor,Abeta yeast res,TDP43 rescue
COC(=O)c1scc(-c2ccc(C)cc2)c1S(=O)(=O)N1CCN(c2ccc(OC)cc2)CC1,-2%,.,.,22µM*,i,0%
COc1ccc(-c2[nH][nH]c(=O)c2NC(=O)c2ccccc2Br)cc1,.,4%,.,i,i,-2%
CCN(CC)C(=O)c1sc2c(c1C)c(=O)n(-c1ccc(OC)cc1OC)c(=O)n2CC(=O)c1ccc(Cl)cc1,4%,.,.,20µM*,i,6%
O=c1c2cn[nH]c2nc(SCc2cccc(Br)c2)n1-c1ccc(Cl)cc1,-2%,.,.,35µM*,i,6%
O=C(CCCl)Nc1nc2c(s1)CCc1ccccc1-2,-8%,15%,8%,i,i,22µM*
Cc1ccc(N2C(=O)c3ccccc3C2Nc2ccc(S(=O)(=O)N3CCOCC3)cc2)nc1 (configuration not stated),-6%,0%,0%,?,i,1%
COc1ccc(CN2C(=O)NC3(CCCc4ccccc43)C2=O)cc1F (configuration not stated),-10%,2%,-5%,i,i,11µM*
Cc1cc(Br)c2c(c1)/C(=C/C(=O)c1cccs1)C(=O)N2,13%,10%,0%,i,i,-21%[9.22 µM]
Cc1c(C(=O)N/N=C/c2ccccc2Cl)[nH][nH]c1=O,.,.,.,i,.,.
COC(=O)/N=C(/Cc1ccc(OC)cc1)c1ccc(OC)cc1,8%,-3%,16%,i,i,22µM*
Cc1ccc(CSc2nc3c(c(SCC(=O)O)n2)CCCC3)cc1,2%,8%,6%,i,i,35µM*
O=C(N[C@@H]1C/C=C\C[C@@H](CC(=O)N(CCO)Cc2ccccc2)C(=O)N[C@@H](c2ccccc2)COC1=O)OCC1c2ccccc2-c2ccccc21,9%,4%,.,?,i,12%
C/C(N)=C(/C#N)C(=O)CSc1nc2ccccc2c(=O)n1Cc1ccc(F)cc1,-9%,13%,3%,i,13µM*,10µM*
Clc1ccc(OCc2nnnn2-c2ccccc2)cc1,7%,4%,4%,.,i,13µM*
CC(=O)N1CCN(Cc2cc(=O)oc3ccccc23)CC1,.,-5%,.,i,i,?
COc1cccc(C(=O)NC2CCN(C(=O)N3c4ccccc4Sc4ccccc43)CC2)c1,.,-14%,?,?,i,?
